Screening results deposited in PubChem by National Center for Advancing Translational Sciences (NCATS).
Most compounds without a hit are left out; they make up all but 21% or so of the library.
Shiga toxin inh: inhibitors of Shiga toxin in Vero cells | inhibition, % at 38.7 µM | AID 2315 | Vero cells, Shiga toxin protein synthesis inhibition reporter | hit rate 9.2% among 290,000; in the data active = inhibition mostly above about 28%, no sharp cut-off; inactive = mostly below about 43%
SARS PLpro yeast: inhibitors of SARS-CoV papain-like protease in yeast; S. cerevisiae expressing SARS-CoV PLpro, growth rescue; Potency, µM (top dose mostly 32.9 µM), actives largely listed as activators; hit rate 0.19% among 330,000; AID 485353; also: nearly all actives have a fitted effect of over 55% in size
Cycloheximide cs: counter-screen for Shiga toxin inhibitors: cycloheximide protein synthesis inhibition | hit rate 12% among 300,000 | cell reporter, cycloheximide protein synthesis inhibition counterscreen | max response, %; in the data active = max response mostly above about 13%, no sharp cut-off; inactive = mostly below about 14%; also: read at 38.3 µM for the half of the compounds with a filed dose
NS1 function inh: blocks influenza NS1 protein function | Potency, µM (highest dose often 46.1 µM) | hit rate 0.4% among 270,000 | AID 2326; also: actives are rising curves; nearly all actives have a fitted effect of over 50% in size
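In this qHTS, NS1 from influenza A is expressed in budding yeast, where it slows growth. Cells are switched from glucose to 2% galactose medium (pH 6.0, -URA), treated with compound, and growth recovery is read at OD600.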
Pf growth 96h: P. falciparum growth inhibition at 96 hour, primary screen for plastid delayed-death inhibitors | hit rate 6.9% among 320,000 | AID 504834 | Potency, µM (doses to about 28.7 µM), most hits filed as inhibitors | P. falciparum luciferase reporter growth, 96 h; active = well fitted inhibition curve with a large enough effect; inconclusive = small, poorly fitted or top-dose-only effect, or another doubt; inactive = no such curve, though single readings can be large or run the other way
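Infected RBCs, 2% Hct / 0.05% parasitemia final; luciferase-reporter P. falciparum; cpd 96 h, 37 C, 5% CO2; luciferase detection reagent; luminescence.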
Pf growth 48h: P. falciparum growth inhibition at 48 hours (one generation); P. falciparum luciferase growth in erythrocytes, 48 h; Potency, µM (highest dose often 28.7 µM), hits mostly inhibitors; hit rate 5.9% among 310,000; active = well fitted inhibition curve with a large enough effect; inconclusive = small, poorly fitted or top-dose-only effect, or another doubt; inactive = no such curve, though single readings can be large or run the other way
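Firefly luciferase activity from engineered P. falciparum reports growth; inhibitors lower the luminescent signal. Cultures contained 2% hematocrit erythrocytes at 0.1% final parasitemia.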
Of the large screens only hits and unclear results are named; the others gave an inactive call. Unless noted, calls follow the shape of the full dose curve.

Cc1nc(N2CCN(C)CC2)c2c(C)c(C(=O)Nc3ccc(C)c(F)c3)sc2n1	Pf growth 96h inconclusive (no result: Pf growth 48h)
COc1ccc(-n2c(C)cc(C(=O)COC(=O)Cc3n[nH]c(=O)c4ccccc34)c2C)cc1	Pf growth 96h 2.08µM, Pf growth 48h 11.7µM
Cc1ccc2oc(=O)c3cc(C(=O)N4CCN(C(=O)c5ccco5)CC4)sc3c2c1	Pf growth 96h inconclusive
Cn1sc(NC(=O)c2cccc(Cl)c2)nc1=O	Shiga toxin inh 50.9
C/C(=N\NC(=O)c1sccc1C)c1cccnc1	Shiga toxin inh 89.1, Cycloheximide cs 41.3
O=C(NCCC1=CCCCC1)c1ccc2c(c1)N(Cc1ccccc1)C(=O)CS2	Pf growth 96h 5.9µM (no result: Pf growth 48h)
Cc1cccc2nc(CSc3nnc4ccccn34)cn12	Shiga toxin inh 59, Cycloheximide cs 36 (no result: SARS PLpro yeast)
COc1ccc(N=c2oc3cc(O)ccc3cc2C(=O)Nc2ccccn2)cc1OC	Pf growth 48h 4.65µM (no result: NS1 function inh)
O=S(=O)(Oc1ccc(Cl)cc1)c1ccccc1	Shiga toxin inh 21, Cycloheximide cs 21 (no result: SARS PLpro yeast, NS1 function inh, Pf growth 96h, Pf growth 48h)
COc1ccc(-c2oc3cc(O)c(OC)c(O)c3c(=O)c2OC)cc1	Cycloheximide cs 16, Pf growth 96h inconclusive, Pf growth 48h inconclusive
Cc1cc(=O)oc2c(C)c(OCC(=O)N(C)C)ccc12	Pf growth 96h inconclusive
C/C(=N\NC(=O)COc1cc(C)cc(C)c1)c1cccc(NC(=O)C2CCC2)c1	none
Cc1ccc(C(=O)CSc2cc(C)nc(SCC(=O)c3ccccc3)n2)cc1	none (no result: Pf growth 96h)
N#C/C(=C\c1ccc(-c2ccc(C(=O)O)cc2)o1)C(=O)NCC1CCCO1 (stereo not drawn)	none
COc1ccc(CN(CC(=O)NCCc2ccccc2)C(=O)CCC(=O)Nc2ccccn2)cc1	none
COc1ccc(C(=O)Nc2ccc(NS(=O)(=O)c3ccccc3)cc2)cc1OC	Pf growth 96h inconclusive
CCOC(=O)c1ccc2ncc(-c3ccccc3)nc2c1	Shiga toxin inh 123, Cycloheximide cs 46 (no result: NS1 function inh)
CCCCn1c(-c2sccc2C)n[nH]c1=S	none
CNS(=O)(=O)c1cc(NC(=O)CCNC(=O)c2ccco2)ccc1C	none
O=C(c1cc(-c2cccc(Cl)c2)on1)N1CCCCCC1	Shiga toxin inh 117, Cycloheximide cs 27
O=C(Nc1ccc(Cl)cc1)c1cc(-c2cccs2)on1	Cycloheximide cs 8.3
COc1cc(OC)c(-c2nn3c(C4CCCCC4)nnc3s2)cc1OC	Pf growth 48h 5.2µM
O=C(Cn1cc(C(=O)C2CC2)c2ccccc21)NC1CCCC1	none
CCOc1ccc(N2C(=O)/C(=C/c3ccco3)N(C)C2=S)cc1	Pf growth 96h 2.08µM
COc1cc(CC(=O)OCC2=C[C@H]3[C@@H]4C(C)(C)[C@]4(OC(C)=O)[C@H](OC(=O)Cc4ccccc4)[C@@H](C)[C@]3(O)[C@@H]3C=C(C)C(=O)[C@@]3(O)C2)ccc1O	none (no result: SARS PLpro yeast, NS1 function inh, Pf growth 96h, Pf growth 48h)
CCOC(=O)c1cnc2c(c(C)nn2CC)c1NCCN1CCOCC1	Pf growth 96h 12µM
Brc1cc2c(cc1CSc1ncccn1)OCO2	Pf growth 48h inconclusive
C=CCSc1nc2nc(C)cc(C)n2n1	Pf growth 96h 0.33µM
CCC1CCC(C(=O)NC(C(=O)Nc2ccc3c(c2)OCCO3)C(C)C)CC1 (stereo not drawn)	Pf growth 96h 9.3µM (no result: Pf growth 48h)
C/C(=N\NC(=S)Nc1ccccc1C)C1Cc2ccccc2C(=O)O1 (stereo not drawn)	Cycloheximide cs 40, Pf growth 48h inconclusive
O=C(/C=C/c1ccccc1)NC(NC(=S)Nc1ccc(Cl)cc1)C(Cl)(Cl)Cl (stereo not drawn)	Pf growth 48h 6.57µM
C=CCNC(=O)COc1ccc(Br)cc1Cl	Cycloheximide cs 33
COc1ccc(CNc2ccc3c(c2)ncn3-c2ccccc2OC)cc1	Pf growth 96h 13.1µM, Pf growth 48h 14.7µM
CCN(Cc1cnn(C)c1)Cc1nc(C(c2ccccc2)c2ccccc2)no1	Pf growth 48h inconclusive
O=C(CSc1nnc(-c2ccc(F)cc2)o1)N1CCCCC1	Shiga toxin inh 67.4, Cycloheximide cs 26.8
COc1ccc(CCNC(=O)CCCCCNc2nc(=S)[nH]c3ccccc23)cc1OC	Pf growth 96h 10.4µM, Pf growth 48h inconclusive
Cc1nc(N2CCCCC2)c2c(C)c(C(=O)Nc3ccc4c(c3)OCCO4)sc2n1	Cycloheximide cs 17, Pf growth 48h inconclusive
COc1cccc(-c2nc(NCC3CCCO3)c3ccccc3n2)c1O (stereo not drawn)	none
O=S(=O)(NCCc1ccccc1F)c1cccc(S(=O)(=O)N2CCOCC2)c1	Pf growth 96h 6.6µM
CCOC(=O)C1CCCN(S(=O)(=O)c2ccc(Cl)nc2)C1 (stereo not drawn)	Pf growth 48h inconclusive (no result: Shiga toxin inh, Cycloheximide cs, NS1 function inh)
CC(C)NCCCCOc1ccccc1-c1ccccc1	Pf growth 48h inconclusive
O=C(NCc1ccc(Cl)cc1)C1CCN(S(=O)(=O)N2CCOCC2)CC1	none (no result: NS1 function inh)
COC(=O)[C@@H](NC(=O)O[C@@H]1C(=O)c2cc(Br)ccc2O[C@H]1c1cccc(OC)c1)C(C)C	none
COc1ccc(CCNC(=O)C2CCCN2C(=O)Nc2ccc(F)cc2)cc1OC (stereo not drawn)	none
CCCCC#Cc1ccc2c(c1)COc1c3ccccc3nn1-2	Shiga toxin inh 56, Cycloheximide cs 37
Nc1c2c(nc3ccccc13)CCCC2O (stereo not drawn)	Pf growth 96h 10.7µM (no result: Shiga toxin inh, SARS PLpro yeast, Cycloheximide cs)
Cc1cccc(NC(=O)c2cnc3ccccn3c2=O)c1	Shiga toxin inh 22, Cycloheximide cs 31, Pf growth 96h 12µM
Cc1ccccc1OC(C)C(=O)Nc1ccc2c(c1)OCCO2 (stereo not drawn)	Cycloheximide cs 34
COc1cccc(-c2ncc3ccccc3c2COC(=O)N2CCCCC2)c1	Pf growth 96h inconclusive, Pf growth 48h inconclusive (no result: Shiga toxin inh, Cycloheximide cs, NS1 function inh)
Cc1cc(C(=O)COC(=O)c2ccccc2Br)c(C)n1CC1CCCO1 (stereo not drawn)	none
CCCCn1c(NC(=S)Nc2ccccc2)nc2ccccc21	Pf growth 96h inconclusive, Pf growth 48h 5.22µM
O=C(O)Cc1ccc(C(=O)c2ccccc2F)s1	none (no result: Pf growth 48h)
CC(C)(C)NC(=O)COc1ccccc1C#N	Pf growth 48h inconclusive
CCN=C1SC(CC(=O)Nc2ccc(C(F)(F)F)cc2)C(=O)N1CC (stereo not drawn)	Pf growth 48h 2.6µM
COc1ccccc1-c1c(C)oc2c(CN3CCN(CCO)CC3)c(O)ccc2c1=O	none
CCCC(=O)N(CCc1ccc(OC)cc1)Cc1nc2ccccc2c(=O)[nH]1	Pf growth 96h 10.4µM (no result: Pf growth 48h)
